# Bioassay records from PubChem.
# IL-1B inflam inh = qHTS for Inhibitors of Inflammasome Signaling: IL-1-beta AlphaLISA Primary Screen | AID 743279, 2014 | THP-1 LPS/ATP IL-1B secretion, AlphaLISA, 16 h; hits give low values | 4.7% of 360,000 active | activity change, % at 57.5 µM; in the data active = activity change below about -50%; inconclusive = mostly about -30% to -49%
#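 Secreted IL-1B measured by AlphaLISA bead assay after 16 h compound exposure of THP-1 cells; compounds (final up to 57.5 uM) added 1 h before LPS (250 ng/mL) and ATP (1.25 mM) stimulation; lower signal means less secretion.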
# DT40 TDP1 no CPT = qHTS for Inhibitors of human tyrosyl-DNA phosphodiesterase 1 (TDP1): qHTS in cells in absence of CPT; DT40 Tdp1-/- hTDP1 cells, no CPT, ATP luminescence, 48 h; Potency, µM (highest dose often 46.2 µM), most hits filed as inhibitors; 15% of 420,000 active; AID 686978, 2013; note: nearly all actives have a fitted effect of over 55% in size
#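 Camptothecin absent (DMSO only). Human TDP1-complemented DT40 knockout cells, 400 cells/well, 37 °C for minimum 48 hr; ATP measured via CellTiter-Glo, 30 min dark incubation, luminescence.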
# DT40 TDP1 CPT = qHTS for Inhibitors of human tyrosyl-DNA phosphodiesterase 1 (TDP1): qHTS in cells in presence of CPT. chicken DT40 Tdp1-/-;hTDP1 cells + 20 nM CPT, ATP luminescence, 48 h. 12% of 420,000 active. Potency, µM (titrated, usually from 46.2 µM), actives largely listed as inhibitors. AID 686979, 2013; note: nearly all actives have a fitted effect of over 55% in size
#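 Cell growth measured by CellTiter-Glo luminescence after a minimum 48 h, 37 C compound exposure with 20 nM CPT in Tdp1-knockout DT40 cells stably expressing hTDP1, seeded 400/well; qHTS titration format.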
# HT1080 IDH1KD tx = qHTS for induction of synthetic lethality in tumor cells producing 2HG: qHTS for the HT-1080-IDH1KD cell line | HT-1080 IDH1 knockdown viability, ATP luminescence, 48 h | Potency, µM (series often up to 46.1 µM), hits mostly cytotoxic | 2% of 360,000 active | AID 686971, 2013
#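 HT-1080-IDH1KD cells (IDH1 knocked down), 750/well in RPMI with 5% FBS, treated with compound 48 h at 37 degrees C. Viability by CellTiter-Glo luminescence, normalised to DMSO and no-cell wells; concentration-response curves classed.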
# ALOX12 inh = Primary qHTS assay for inhibitors of human arachidonate 12S-lipoxygenase (ALOX12): Round 2. Polyunsaturated fatty acid lipoxygenase ALOX12 (Homo sapiens), P18054. purified 12hLO, xylenol orange hydroperoxide absorbance. Potency, µM (highest dose often 108 µM), actives largely listed as inhibitors. 1.1% of 580,000 active. AID 1671190, 2021
# Target sequence (P18054 whole entry, looked up): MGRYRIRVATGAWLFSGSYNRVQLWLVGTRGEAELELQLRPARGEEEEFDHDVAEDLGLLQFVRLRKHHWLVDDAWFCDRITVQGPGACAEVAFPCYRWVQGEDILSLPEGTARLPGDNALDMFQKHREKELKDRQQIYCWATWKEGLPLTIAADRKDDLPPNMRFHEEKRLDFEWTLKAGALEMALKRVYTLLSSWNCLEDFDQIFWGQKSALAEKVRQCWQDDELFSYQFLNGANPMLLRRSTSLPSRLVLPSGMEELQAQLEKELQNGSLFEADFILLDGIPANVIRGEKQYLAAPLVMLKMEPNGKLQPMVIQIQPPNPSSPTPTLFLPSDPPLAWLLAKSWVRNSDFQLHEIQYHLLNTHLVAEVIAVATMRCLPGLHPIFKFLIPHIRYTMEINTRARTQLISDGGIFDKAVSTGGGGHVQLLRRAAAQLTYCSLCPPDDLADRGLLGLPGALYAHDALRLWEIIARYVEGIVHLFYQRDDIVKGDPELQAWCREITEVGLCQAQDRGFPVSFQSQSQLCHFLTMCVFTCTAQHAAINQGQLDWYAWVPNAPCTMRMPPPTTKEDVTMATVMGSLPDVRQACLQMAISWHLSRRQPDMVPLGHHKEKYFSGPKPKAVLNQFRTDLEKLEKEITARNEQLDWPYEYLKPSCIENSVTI
#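 Hydroperoxide product was detected by ferrous iron/xylenol orange as the 573 to 405 nm absorbance ratio. Arachidonic acid at 40 uM (final) was turned over for 30 min at room temperature by 150 nM human 12hLO, pH 7.0 Hepes buffer, after 15 min compound preincubation.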
# HT1080-NT tox = qHTS for induction of synthetic lethality in tumor cells producing 2HG: qHTS for the HT-1080-NT fibrosarcoma cell line; HT-1080-NT fibrosarcoma viability, CellTiter-Glo ATP luminescence, 48 h; Potency, µM (series often up to 46.1 µM), actives largely listed as cytotoxic; 1.6% of 360,000 active;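 note: NT is the 2HG producing partner of a matched IDH1 knockdown line; nearly all actives have a fitted effect of over 55% in size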
#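 Viability by CellTiter-Glo luminescence after 48 h compound exposure at 37C of HT-1080-NT cells (750/well, RPMI, 5% FBS). % activity scaled between DMSO wells and medium-only wells, then curve-fitted and categorized by curve class.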
# A number is an active result; 0 = inactive; ? = inconclusive; - = no result given; ! = not confirmed by another sample. Only a selection was taken, and hits are over-represented in it overall. Unless noted, calls come from the whole dose curve; as a rule, active = well fitted curve in the direction sought with a large enough effect; inconclusive = small, poorly fitted or top-dose-only effect, or another doubt; inactive = no such curve, though single readings can be large; an effect the other way counts as inactive or inconclusive.
SMILES,IL-1B inflam inh,DT40 TDP1 no CPT,DT40 TDP1 CPT,HT1080 IDH1KD tx,ALOX12 inh,HT1080-NT tox
Cc1cccc[n+]1CC(=O)Nc1ccc([N+](=O)[O-])cc1Cl,0,0,?,?,0,0
CC1(CCCCc2ccccc2)COc2ccc(C(=O)NCc3ccncc3)cc2N1 (stereo not drawn),-,-,-,-,0,-
CCOC(=O)C1(Cc2cccc(OC)c2)CCN(Cc2cccc(O)c2)CC1,?,?,0,0,0,0
CCCCCCCCN1C(=O)[C@H](CC(=O)NCCCOC)C[C@@]2(C(=O)OC)CCCCC=C12,0,16.4µM,?,0,0,0
CCOC(=O)C1CCN(C(=O)c2cnn(-c3ccc(C)cc3)c2-n2cccc2)CC1,-,-,-,-,0,-
COCCn1c(=O)c2c(nc(-n3nc(C)cc3C)n2Cc2ccc(OC)cc2)n(C)c1=O,-,-,-,-,0,-
Cc1cccc(/C(N)=N/OC(=O)c2cccs2)c1,0,0,0,0,0,0
COc1cc(C(C)=O)ccc1Oc1ncnc2c1cnn2-c1ccc(C)c(C)c1,0,15µM,12µM,0,0,0
O=C(CCC1CCCC1)Nc1nc2ccc(F)cc2s1,-,-,-,-,0,-
CC(=O)c1cccc(NC(=O)C(Nc2ccc3oc(C)nc3c2)c2ccccc2)c1 (stereo not drawn),-,-,-,-,0,-
O=Cc1[nH]c2ccccc2c1N(C(=O)CCl)c1ccccc1,-,14.6µM,10.3µM,23.1µM,0,16.4µM
CC1(C(=O)NS(=O)(=O)Cc2ccccc2C(F)(F)F)CCN1C(=O)C/C=C/c1ccccc1 (stereo not drawn),0,23.1µM,?,0,0,0
CCOc1ccc(NCc2ccccc2OCc2cccc(F)c2)cc1,-54,?,?,?,0,?
COc1cc(OC)c(NC(=O)CSCc2cc(=O)n3ccc(C)cc3n2)cc1Cl,-,-,-,-,0,-
Cc1c(C(C)NC(=O)c2ccc(=O)[nH]c2)cnn1-c1cccc2ccccc12 (stereo not drawn),-,-,-,-,0,-
CCOc1ccc(C(=O)Nc2ccc(-n3nncc3-c3ccccc3)cc2)cc1OCC,-,14.6µM,18.4µM,-,0,-
Cc1ccc(OCc2cc(C(=O)N(C)Cc3cnn(-c4ccccc4C)c3)no2)cn1,0,18µM,12µM,21µM,0,18µM
COc1cc2c(cc1OC)CN(C(=O)/C=C/c1cc(OC)c(OC)c(OC)c1)CC2,0,9.2µM,?,0,?,0
CN(CCCCOc1ccc(F)cc1)Cc1ccccc1,0,0,0,0,1.1µM,0
COc1ccc(S(=O)(=O)Cc2nnnn2-c2ccc(Cl)c(Cl)c2)cc1,-,-,-,-,0,-
CCN(CC)S(=O)(=O)c1cc(C(=O)Oc2cccc(-c3cnc4ccccc4n3)c2)ccc1Br,0,18µM,?,0,0,0
N#Cc1cccc(C(=O)Nc2ccc3ncnc(N4CCCCC4)c3c2)c1,-,-,-,-,0,-
CCOC(=O)/C(C#N)=C/c1cc2cc(C)c(C)cc2nc1Cl,0,?,?,0,0,0
CCOC(=O)Nc1ccc(OC)cc1,-,-,-,-,0,-
Cc1cc(C)c2c(C(=O)N(C)Cc3nc(C)no3)cc(C)nc2c1,-,-,-,-,0,-
SMILES,IL-1B inflam inh,DT40 TDP1 no CPT,DT40 TDP1 CPT,HT1080 IDH1KD tx,ALOX12 inh,HT1080-NT tox
O=C(NC1=NCCS1)c1cc2ccccc2s1,-,-,-,-,0,-
O=C(NCC1CCCO1)/C(=C\c1ccco1)NC(=O)c1ccc(Cl)cc1 (stereo not drawn),0,0,0,0,0,0
O=Cc1c[nH]c2cccc(OCc3ccccc3)c12,-79,23µM,?,0,0,0
O=C(CCC(=O)Nc1ccc(F)cc1)N/N=C/c1cc([N+](=O)[O-])ccc1O,0,?,0,0,0,0
COc1ccccc1CCC(=O)N1CCC2(CC1)NC(=O)N(c1ccccc1)N2,-,-,-,-,2µM,-
Cc1cccc2sc(N(CCCN(C)C)C(=O)COc3ccc(Cl)cc3)nc12,-60,?,?,?,?,?
O=C(Nc1ccc(OC(F)(F)F)cc1)c1cc(-c2ccc[nH]2)n[nH]1,-,-,-,-,16µM,-
O=C(Cn1c(=O)n2ncnc2c2c3c(sc21)CCCC3)c1ccccc1,0,?,23µM,0,0,0
CN1C(=O)CC(Nc2cccc3cccc(N)c23)C1=O (stereo not drawn),0,0,0,0,-,0
COc1cc(-c2cc(NC=O)c3ncc(-c4cccc(C(F)(F)F)c4)n3c2)cc(OC)c1OC,0,10.3µM,8.2µM,0,0,0
CCOc1ccc(CNS(=O)(=O)c2ccc(-c3coc(C)n3)cc2)cc1OC,-,15µM,7.3µM,-,0,-
COc1ccc(C2c3ccc(O)cc3Oc3ncn(Cc4ccco4)c(=N)c32)cc1 (stereo not drawn),?,21µM,12µM,0,0,0
CCC(CO)Nc1nc2ccc(Cl)cc2c2ccccc12 (stereo not drawn),-79,?,?,18µM,?,?
COC(=O)CC1Oc2ccc(Cl)cc2-n2cc(-c3ccc(F)cc3)nc21 (stereo not drawn),-,0,0,-,0,-
COc1ccc2c(C)c(CCC(=O)Nc3ccccc3OC)c(=O)oc2c1,-,-,-,-,0,-
CCOC(=O)Nc1nc(C)c(C(=O)c2ccc(Cl)cc2)s1,0,?,?,0,0,0
O=C(/C(=C/c1cccnc1)n1ccnc1)c1ccc(Cl)cc1Cl,?,15µM,16µM,0,0,0
CC(C)SC1=NC(C)(C)C=C(/C=C/c2c(Cl)cccc2Cl)N1,-82.3,?,?,20.6µM,-,?
COc1cccc(C(C)(O)c2nc(-c3ccc(Cl)cc3)cs2)c1 (stereo not drawn),0,?,?,?,?,?
O=C1Nc2ccccc2OCC12CCN(Cc1ccc(OC(F)(F)F)cc1)CC2,-,-,-,-,0,-
NC(N)=Nc1nc(-c2ccccc2)c2cc(F)ccc2n1,-90,12µM,21µM,21µM,0,21µM
CC1CCN(S(=O)(=O)c2ccc3c(c2)N(CC(=O)NCCCN2CCCC(C)C2)C(=O)CS3)CC1 (stereo not drawn),0,14.6µM!,14.6µM!,0,0,0
Cc1ccccc1CN1C(=O)CSCC1(C)C(=O)NCc1ccccc1 (stereo not drawn),0,0,0,0,0,0
Cc1ccc(NC(=O)c2ccc(-n3nncc3-c3ccccc3)cc2)cc1,-,15.8µM,?,-,-,-
CN1C(=O)CCC2(CNC(=O)CCc3nc(-c4ccccc4)no3)CCC=C12 (stereo not drawn),-,-,-,-,0,-
